# Only some compounds are listed: those with a hit (about 7.9% of all), similar ones and a draw of the others.
# HCMV antiviral = qHTS Assay for inhibitors of the human cytomegalovirus (HCMV); 410,000 compounds, 4.5% hits; HFF cells, HCMV-luciferase reporter, 72 h; stronger effect = lower value; activity change, negative = inhibition, % at 57.5 µM; in the data active means activity change below about -60%; inconclusive means no clear call, values can overlap the other calls; inactive means above about -39%
#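 HFF cells seeded 16 h at 37C, treated with compounds, infected with luciferase-reporter HCMV at MOI 1 PFU/cell; luciferase read at 72 h post infection, normalized to buffer-only and Salinomycin controls.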
# MARV entry inh = qHTS for inhibitors of binding or entry into cells for Marburg Virus; Potency, µM (series often up to 37.8 µM), without a hit: at the top dose activity change, negative = inhibition, hits mostly inhibitors; 300,000 compounds, 1.8% hits; Marburg virus pseudotyped entry inhibition, cell reporter; calls by dose curve; tested in HEK293 cells; further: potency means the concentration at half of the fitted maximal effect
# FMDV inh = High Throughput Screening for Foot and Mouth Disease Virus Antivirals; FMDV antiviral cell-based qHTS; Potency, µM (doses to about 57.9 µM), for inactives: at the top dose activity change, negative = inhibition, usual class: inhibitors; 410,000 compounds, 1.2% hits; calls by dose curve; tested in HEK293T cells; further: read-out not given here; potency means the concentration at half of the fitted maximal effect; nearly all actives have a fitted effect of over 45% in size
# Lassa entry inh = qHTS for Inhibitors of binding or entry into cells for Lassa Virus. 300,000 compounds, 1.2% hits. AID 540256, 2011. Lassa virus pseudotype entry inhibition, cell reporter. Potency, µM (highest dose often 37.9 µM), without a hit: top-dose activity change, negative = inhibition, most hits filed as inhibitors; calls by dose curve; tested in HEK293 cells; further: potency means the concentration at half of the fitted maximal effect; nearly all actives have a fitted effect of over 50% in size
# HCV inh = qHTS Assay for Inhibitors of Hepatitis C Virus (HCV); Potency, µM (series often up to 41.8 µM), without a hit: top-dose activity change, negative = inhibition, most hits filed as inhibitors; 340,000 compounds, 3.4% hits; Huh7.5.1 HCVcc-Cre infection, luciferase reporter, 44 h; AID 651820, 2012; active means well fitted inhibition curve with a large enough effect; inconclusive means small, poorly fitted or top-dose-only effect, or another doubt; inactive means no such curve, though single readings can be large or run the other way; further: potency means the concentration at half of the fitted maximal effect
#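 Infectious HCV cell culture screen: compound-treated cells (1,000/well, pre-plated 4 h) are infected with HCVcc-Cre at roughly 0.5 moi and grown 44 h. Infection is quantified by luciferase signal after 15 min substrate incubation at room temperature.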
# The depositor's hits bear a star; ? = inconclusive; nt = no result given; [ ] = another dose, or the depositor's remark. On the % scale 0 is the no-effect control and ±100 the full control effect.
SMILES,HCMV antiviral,MARV entry inh,FMDV inh,Lassa entry inh,HCV inh
CCn1c(Oc2ccccc2C)nc2c1c(=O)n(C)c(=O)n2C,-74*,nt,-9%,nt,3%
COc1cc(OC)cc(C(=O)NCCC(c2ccccc2)c2ccccc2)c1,-11,nt,-12%,nt,14µM*
N#Cc1cccc(NC(=S)Nc2ccccc2)c1,-68*,?,10%,3%,10%
O=C(CSc1nc2sc3c(c2c(=O)n1-c1ccccc1)CCCC3)NCc1ccco1,-93*,14%,0%,0%,1%
C/C=C/c1ccc2oc(-c3ccc(O)cc3)c(C)c2c1,nt,nt,29%,nt,nt
COC(=O)c1ccccc1NC(=O)CSc1nnnn1-c1ccc(C)cc1C,-37,-24%,32µM*,?,-13%
COc1ccccc1NC(=O)COc1ccc(C(=O)NC2CCCc3ccccc32)cc1OC (centres undefined),?,?,-1%,-28%,?
O=C(O)c1cc(-c2cccs2)nn1-c1cccc(Cl)c1,-3,8%,-17%,25%,8%
Cn1cnc(S(=O)(=O)N2CCCCC2c2cc(C(=O)Nc3ccc(F)c(Cl)c3)no2)c1 (centres undefined),25,nt,37%,nt,nt
O=C(c1cc(S(=O)(=O)N2CCOCC2)c(Cl)cc1Cl)N1CCCC1,4,1%,1%,15%,7%
COc1ccccc1C1CN(CCNC(=O)[C@@H]2CSC(=O)N2)Cc2ccccc2O1 (some centres undefined),nt,nt,58%,nt,nt
CCCC1=Nc2cc(C(=O)N3CCN(c4ccccn4)CC3)ccc2Sc2ccc(C)cc21,-38,?,-30%,-10%[46.1 µM],11µM*
Cc1cc(C)n(-c2ccc(C(=O)Nc3ccc(C)c(S(=O)(=O)N(C)C)c3)cc2)n1,-81*,?,16µM*,?,10µM*
N#Cc1ccc(-c2ccc(Cl)cc2)nc1SCC(=O)c1cccc(Cl)c1,-61*,0%,-7%,7%,9%
CC(C)N=C(NS(=O)(=O)c1ccc(Br)cc1)c1ccc(Cl)cc1,-9,5%[46.1 µM],9%,?,8%
Nc1cc(=O)nc(SCC(=O)Nc2ccc(F)cc2)n1CCc1ccccc1,23,-3%[46.1 µM],-11%,1%[46.1 µM],nt
CCCCN=C1NN=C(c2ccc3c(c2)OCCO3)CS1,-4,?,?,7.9µM*,-20%
CCc1noc(C)c1C(=O)Nc1ccc(C)c(S(=O)(=O)N2CCCCCC2)c1,-38,?,28µM*,-28%,13µM*
CCOC(=S)SCC(=O)Nc1nc(C)c(C)s1,65,nt,-1%,nt,?
CCn1c(C)nc2cc(NC(=O)Nc3cccc(C(C)=O)c3)ccc21,-67*,nt,28%,nt,-23%
O=C(c1cc(S(=O)(=O)N2CCOCC2)ccc1Cl)N1CCC(Cc2ccccc2)CC1,-2,?,-8%,?,-18%[8.37 µM]
O=C(C[n+]1cccc(C(=O)Nc2ccccc2)c1)c1ccc(Cl)cc1,-16,nt,-24%,nt,nt
COC(=O)NC(c1cccc(F)c1)C(C(C)=O)C(=O)OC (centres undefined),nt,13%[14.2 µM],nt,nt,nt
C[C@@H]1CC[C@]2(C(=O)O)CC[C@]3(C)C(=CCC4[C@]56CC[C@@](O)(OC5)C(C)(C)C6CC[C@]43C)C2[C@H]1C (some centres undefined),nt,nt,?,nt,2µM*
CCOc1ccc(/C=C2\SC(=S)N(CCC(=O)O)C2=O)cc1,-64*,?,0.32µM*,-24%[46.1 µM],-21%
SMILES,HCMV antiviral,MARV entry inh,FMDV inh,Lassa entry inh,HCV inh
Cn1ccc2cc3c(cc21)CCN3C(=O)Nc1cccnc1,78,?,48%,?,?
COc1ccc(C(=O)c2sc(Nc3ccccc3)nc2N)cc1OC,-92*,?,?,-28%,-26%
N#C/C(=C\c1ccc(-c2ccc(C(=O)O)cc2)o1)c1nc2ccccc2[nH]1,52,10µM*,0%,?,5%
COc1ccc(NC(=O)N(C)[C@H]2C[C@H]3c4[nH]c5ccc(-c6ccc7c(c6)OCO7)cc5c4CCN3C[C@H]2[C@H](C)O)cc1,-1,nt,-30%,nt,nt
COc1ccc(-c2nsc3c(N4CCN(S(=O)(=O)c5ccccc5F)CC4)ncnc23)cc1,-12,9%,nt,10%,-1%
COc1ccc(N(C(=O)c2ccccc2C)S(=O)(=O)c2cccs2)cc1,-77*,?,19%,?,?
COc1ccccc1CN(C)C(=O)c1cccc(S(=O)(=O)N2CCCc3ccccc32)c1,-36,-41%,7%,?,10µM*
CCOC(=O)Cc1cc(=O)c2cc(C)ccc2[nH]1,39,nt,11%,nt,18%
CCOC(=O)COc1ccccc1/C=N/O,13,15%,2%,3%,-6%
Cn1c(=O)c2c(nc(CN3CCN(Cc4ccccc4)CC3)n2Cc2ccccc2)n(C)c1=O,nt,-3%,nt,nt,11%
O=C(C[n+]1cc(-c2ccccc2)n2c1CCCCC2)c1ccc(Br)cc1,-6,-25%,?,-12%,?
Cc1ccc(F)cc1-c1cc(C(=O)NCc2cc(C(F)(F)F)cc(C(F)(F)F)c2)[nH]n1,15,nt,-10%,nt,nt
Cc1ccc(Cc2c(C)c(C#N)c3[nH]c4ccccc4n3c2=O)cc1,-33,nt,?,nt,11µM*
COc1ccc2c(c1)[C@@H](NS(C)(=O)=O)[C@H](C)[C@@H](c1ccccc1)N2Cc1cccc(F)c1,-9,nt,nt,nt,nt
Cc1cc(C)cc(NC(=O)c2sc3nc(-c4ccccc4)cn3c2C)c1,-13,nt,-9%,2%[46.1 µM],nt
CC(NC(=O)Nc1ccc(Cl)c(Cl)c1)C(c1ccccc1)N1CCOCC1 (centres undefined),-95*,?,-18%,?,?
COc1ccc(CCNC(=O)C2CCCN(c3ncccn3)C2)cc1 (centres undefined),-69*,4%[46.1 µM],31%,5%[46.1 µM],2%
COc1ccc(NC(=O)N(C)[C@H]2C[C@H]3c4[nH]c5ccc(-c6ccc(OC)cc6)cc5c4CCN3C[C@H]2[C@H](C)O)cc1,-104*,nt,-22%,nt,nt
CCOC(=O)CCCc1ccc(/C(C)=N/NC(N)=S)cc1,-23,?,-25%,?,?
COc1ccccc1C(CC(=O)c1ccccc1)CC(=O)c1ccccc1,-77*,?,15%,?,?
